Hit rate of the full screen: of about 350,000 compounds, about 5,500 (1.6%) were called active.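 How the source made its calls: active means significant combined selectivity score with lowered wild-type GFP, culture density cut under 30%, mutant RFP and density less affected; inactive means any of these conditions unmet.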 Only a selection was taken, and actives are over-represented in it overall.

A short description of this assay: reduced GFP signal of wild-type E. coli, primary screen, bacterial rRNA inhibitor project, GFP/RFP fluorescence, OD600, single point (AID 720706). Conditions: E. coli WT GFP vs humanized-ribosome RFP mutants, 24 h; GFP signal change (wild-type ribosome): stronger effect = lower value, DMSO median 0, no signal -100; OD600 change: measured here: OD600 growth, DMSO median 0, no signal -100; RFP signal change: measured here: RFP humanized mutant strains, DMSO median 0, no signal -100, concentration not given here.
Consider `COc1ccc2c3c(n(C)c2c1)[C@@H](CO)N(C(=O)C1CC1)CC31CN(C(=O)C2CCOCC2)C1`, for which the GFP signal change (wild-type ribosome) is -0.396% (inactive), the OD600 change worked out at 5.66% and the RFP signal change is -5.33%.

Regarding `Cc1noc(C)c1NC(=O)Nc1ccc2c(c1)C(=O)N([C@@H](C)CO)C[C@H](C)[C@@H](CN(C)C(=O)C1CCCCC1)OCCCC[C@@H](C)O2`, the GFP signal change (wild-type ribosome) is 1.51% (inactive), the OD600 change was 8.89% and the RFP signal change was -0.802%.

Turning to `CCOc1ccc(N2C(=O)Nc3ccccc3C2(O)C(=O)NCc2ccco2)cc1` (stereo not given), the GFP signal change (wild-type ribosome) is 2.27% (inactive), the OD600 change turned out to be 2.6% and the RFP signal change was 0.0175%.

For `O=C(Nc1ccccc1)N1CCCCN2[C@H](CO)[C@@H](c3ccc(-c4ccccc4F)cc3)[C@H]2C1`, the GFP signal change (wild-type ribosome) is -59.5% (inactive), the OD600 change worked out at -71.8% and the RFP signal change came to -17.2%.

For the compound `COc1cccc(Cn2cc(/C=N/NC(=O)c3cc(O)cc(O)c3)c3ccccc32)c1`, the GFP signal change (wild-type ribosome) is -27.3% (active), the OD600 change is -17.9% and the RFP signal change is 2.51%.

With `COc1ccc(NC(=O)Nc2ccc3c(c2)C(=O)N([C@H](C)CO)C[C@H](C)[C@@H](CN(C)Cc2ccc(C(=O)O)cc2)OCCCC[C@H](C)O3)cc1`, the GFP signal change (wild-type ribosome) is -0.806% (inactive), the OD600 change came to -1.43% and the RFP signal change is -1.16%.

For `O=C(Nc1ccc(C(F)(F)F)cc1)N[C@@H]1CC[C@H](CCNC(=O)c2ccccc2F)O[C@@H]1CO`, the GFP signal change (wild-type ribosome) was -6.45% (inactive), the OD600 change was -10.8% and the RFP signal change is 3.96%.

In the case of `CN(C)CCN(C(=O)C1=COCCO1)c1nc2ccc(Cl)cc2s1`, the GFP signal change (wild-type ribosome) is 2.56% (inactive), the OD600 change worked out at -1.62% and the RFP signal change is -1.96%.

Regarding `C[C@@H]1CCCCO[C@H](CN(C)C(=O)CCCN(C)C)[C@@H](C)CN([C@@H](C)CO)C(=O)c2cc(NC(=O)c3ccncc3)ccc2O1`, the GFP signal change (wild-type ribosome) was 3.33% (inactive), the OD600 change is 12.1% and the RFP signal change is -1.91%.

Take `Cc1cc(=O)[nH]c(N/N=C/c2c(C)nn(-c3ccccc3Cl)c2Cl)n1`: the GFP signal change (wild-type ribosome) was -2.91% (inactive), the OD600 change is 6.48% and the RFP signal change is -1.95%.

For `COc1ccc2c3c(n(C)c2c1)[C@@H](CO)N(C(=O)Nc1ccccc1F)CC31CCN(C(=O)c2ccccc2F)CC1`, the GFP signal change (wild-type ribosome) is -2.62% (inactive), the OD600 change is -3.48% and the RFP signal change is -0.298%.

Regarding `O=C(COC(=O)c1ccc([N+](=O)[O-])o1)NC12CC3CC(CC(C3)C1)C2`, the GFP signal change (wild-type ribosome) is -30.1% (active), the OD600 change is 9.91% and the RFP signal change worked out at 3.52%.

As to `C[C@H](NC(=O)C[C@@H]1C[C@@H]2c3cc(NS(=O)(=O)c4ccc(F)cc4)ccc3O[C@@H]2[C@@H](CO)O1)c1ccccc1`, the GFP signal change (wild-type ribosome) was -27.2% (active), the OD600 change was -16.8% and the RFP signal change is 2.38%.

`O=C(O)c1ccccc1-c1ccccc1C(=O)NCCc1ccccc1`: the GFP signal change (wild-type ribosome) is 7.6% (inactive), the OD600 change came out at 2.74% and the RFP signal change was 2.49%.

Regarding `CN1c2ccc(Br)cc2[C@H]2[C@H](CCN2S(=O)(=O)c2ccc(F)cc2)[C@@H]1CO`, the GFP signal change (wild-type ribosome) was -56.1% (inactive), the OD600 change is -75.9% and the RFP signal change was -12.6%.

As for `COc1cccc(CN(C)C[C@H]2OCc3ccccc3-c3c(n(C)c4ccccc34)C(=O)N([C@@H](C)CO)C[C@@H]2C)c1`, the GFP signal change (wild-type ribosome) was -21.2% (inactive), the OD600 change was -41.4% and the RFP signal change is 18.9%.

Regarding `CCC(=O)Nc1ccc2c(c1)nc(CCN1CCN(c3ccccn3)CC1)n2C`, the GFP signal change (wild-type ribosome) is 4.56% (inactive), the OD600 change was 7.29% and the RFP signal change is 1.64%.

Turning to `CCCN(C)C[C@H]1OCCCC[C@@H](C)Oc2ccc(NC(=O)Nc3ccc(F)cc3)cc2C(=O)N([C@@H](C)CO)C[C@H]1C`, the GFP signal change (wild-type ribosome) was -3.85% (inactive), the OD600 change is -9.95% and the RFP signal change is 3.72%.

With `O=C(CCCO)N/N=C/c1cc(Br)ccc1O`, the GFP signal change (wild-type ribosome) is -15.6% (active), the OD600 change was 11.6% and the RFP signal change is 1.76%.

As for `CC(=O)Nc1ccc(CNc2nc(NCCN(C)C)nc3cc(-c4ccccc4)sc23)cc1`, the GFP signal change (wild-type ribosome) was -20.5% (active), the OD600 change is -5.3% and the RFP signal change came out at 1.68%.

As to `CN(C)CCn1c(=S)[nH]c2ccc(Cl)cc2c1=O`, the GFP signal change (wild-type ribosome) is 5.19% (inactive), the OD600 change was 0.375% and the RFP signal change is 2.03%.

As for `CNS(=O)(=O)c1cccc(C(=O)OCC(=O)N2c3ccccc3NC(=O)C2(C)C)c1`, the GFP signal change (wild-type ribosome) was -0.594% (inactive), the OD600 change amounted to 2.51% and the RFP signal change is -1.67%.

`CCS(=O)(=O)N1CC(=O)N2[C@H](C1)[C@@H](c1ccc(C#Cc3ccc(F)cc3)cc1)[C@@H]2CO`: the GFP signal change (wild-type ribosome) is -26.6% (inactive), the OD600 change is -55.5% and the RFP signal change was 8.02%.

Take `COc1ccc(S(=O)(=O)Nc2ccc3c(c2)C(=O)N(C)C[C@@H](OC)[C@H](C)CN(C(=O)NC(C)C)[C@H](C)CO3)cc1`: the GFP signal change (wild-type ribosome) is 2.15% (inactive), the OD600 change stood at -6.48% and the RFP signal change was 0.485%.

In the case of `C[C@H]1CN([C@@H](C)CO)C(=O)c2c(c3ccccc3n2C)-c2ccccc2CO[C@@H]1CN(C)CC1CCCCC1`, the GFP signal change (wild-type ribosome) was -7.33% (inactive), the OD600 change was -38.8% and the RFP signal change is 12.5%.

In the case of `C[C@@H]1COCc2cnnn2CC[C@H](Cc2ccccc2)C(=O)N1`, the GFP signal change (wild-type ribosome) is 1.97% (inactive), the OD600 change was 6.09% and the RFP signal change turned out to be 0.175%.

`CC(C)(C)NC(=O)NC(=O)COC(=O)Cc1ccc(Cl)cc1Cl`: the GFP signal change (wild-type ribosome) was -19.2% (active), the OD600 change is -0.7% and the RFP signal change amounted to -0.643%.

Take `COc1cc(OC)c(OC)cc1CN1CCN(C(=O)c2cccc3ccccc23)CC1`: the GFP signal change (wild-type ribosome) was 9.36% (inactive), the OD600 change was 7.23% and the RFP signal change came to 0.512%.

Regarding `O=C(CCc1c[nH]c2ccccc12)NCCOc1ccccc1`, the GFP signal change (wild-type ribosome) was 7.54% (inactive), the OD600 change came to 3.6% and the RFP signal change is 0.609%.

Take `O=C(c1cccs1)N(Cc1cc2ccccc2[nH]c1=O)CC1CCCO1` (stereo not given): the GFP signal change (wild-type ribosome) was -0.275% (inactive), the OD600 change is -2.27% and the RFP signal change came to -1.32%.

Regarding `CC[C@H]1CC=CC[C@@H](C)Oc2ccccc2C(=O)N(C)[C@H](Cc2ccccc2)C(=O)N1` (mixture of isomers), the GFP signal change (wild-type ribosome) was -6.4% (inactive), the OD600 change was -38% and the RFP signal change is -3.29%.

As to `CC(C)NC(=O)Nc1cccc2c1O[C@@H](CN(C)C(=O)NC(C)C)[C@@H](C)CN(C)C2=O`, the GFP signal change (wild-type ribosome) is -0.63% (inactive), the OD600 change was -5.7% and the RFP signal change is -0.789%.

As to `O=C(NCc1nnnn1-c1ccc(Cl)cc1)c1ccc([N+](=O)[O-])o1`, the GFP signal change (wild-type ribosome) is -23% (active), the OD600 change is 2.62% and the RFP signal change is -4.79%.

Regarding `Cc1coc2cc3oc(=O)c(CCC(=O)O)c(C)c3cc12`, the GFP signal change (wild-type ribosome) is -8.99% (inactive), the OD600 change was -10.5% and the RFP signal change is 3.81%.

For `CC(CN1CCOCC1)OC(=O)c1ccc(C(C)(C)C)cc1` (stereo not given), the GFP signal change (wild-type ribosome) is -5.42% (inactive), the OD600 change was found to be -0.13% and the RFP signal change is 2.33%.

`Brc1ccc2c(c1)[C@H]1OCC[C@H]1[C@@H](c1cccs1)N2`: the GFP signal change (wild-type ribosome) was -43.8% (active), the OD600 change was -30.6% and the RFP signal change was determined as -11.9%.

Consider `C[C@@H]1CN([C@@H](C)CO)S(=O)(=O)c2ccc(-c3cccc(C(=O)N(C)C)c3)cc2O[C@@H]1CN(C)C(=O)Nc1ccccc1`, for which the GFP signal change (wild-type ribosome) was -9.2% (inactive), the OD600 change is -5.97% and the RFP signal change is -2.53%.

Turning to `CCCC#Cc1cnc2c(c1)C(=O)N([C@H](C)CO)C[C@H](C)[C@H](CN(C)S(=O)(=O)c1cn(C)cn1)O2`, the GFP signal change (wild-type ribosome) is 7.7% (inactive), the OD600 change was found to be 7.52% and the RFP signal change is -1.55%.

With `C[C@@H]1CN([C@@H](C)CO)C(=O)Cc2cc(NC(=O)Nc3ccc(C(F)(F)F)cc3)ccc2O[C@H]1CN(C)Cc1ccc(C(=O)O)cc1`, the GFP signal change (wild-type ribosome) is -4.09% (inactive), the OD600 change was -39.2% and the RFP signal change is -9.85%.

In the case of `C[C@H]1CN([C@@H](C)CO)C(=O)c2cc(-c3ccncc3)cnc2O[C@@H]1CN(C)C(=O)C1CCCCC1`, the GFP signal change (wild-type ribosome) was 0.821% (inactive), the OD600 change was 4.66% and the RFP signal change is -3.44%.

Values taken from PubChem BioAssay AID720706 (Broad Institute, 2013).
